Rows were chosen to be rich in hits. Some 21% of all compounds tested hit in one or more screens of this group.
Shiga toxin inh: A qHTS for Small Molecule Inhibitors of Shiga Toxin; AID 2315, 2010; Vero cells, Shiga toxin protein synthesis inhibition reporter; inhibition, % at 38.7 µM; hit rate 9.2% among 290,000; in the data active = inhibition mostly above about 28%, no sharp cut-off; inactive = mostly below about 43%; also: 0% is about no effect
Pf growth 96h: Primary qHTS for delayed death inhibitors of the malarial parasite plastid, 96 hour incubation | Potency, µM (series often up to 28.7 µM), without a hit: at the highest dose activity change, negative = inhibition, most hits filed as inhibitors | P. falciparum luciferase reporter growth, 96 h | hit rate 6.9% among 320,000; also: potency is read from the fitted curve at half-maximal effect; % is scaled to controls: 0 for no effect and ±100 for the full control effect
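96 h incubation, 37 C, 5% CO2, of luciferase-reporter P. falciparum-infected RBCs (2% hematocrit, 0.05% parasitemia final) with test compounds; endpoint luminescence.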
Pf growth 48h: Primary qHTS for delayed death inhibitors of the malarial parasite plastid, 48 hour incubation; hit rate 5.9% among 310,000; Potency, µM (titrated, usually from 28.7 µM), for inactives: top-dose activity change, negative = inhibition, usual class: inhibitors; P. falciparum luciferase growth in erythrocytes, 48 h; also: potency is read from the fitted curve at half-maximal effect; % is scaled to controls: 0 for no effect and ±100 for the full control effect
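Cell-based growth assay: transgenic P. falciparum expressing firefly luciferase, cultured in red cells within RPMI 1640 containing 0.5% w/v Albumax, 24 mM bicarbonate and gentamycin. A drop in luciferase activity indicates inhibition.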
CHX counter: Cycloheximide Counterscreen for Small Molecule Inhibitors of Shiga Toxin; cell reporter, cycloheximide protein synthesis inhibition counterscreen; max response, %; hit rate 12% among 300,000; in the data active = max response mostly above about 13%, no sharp cut-off; inactive = mostly below about 14%; also: read at 38.3 µM for the half of the compounds with a filed dose; 0% is about no effect
* hit, by the source's call; ? = inconclusive; . = no result given; [ ] = remark or other dose. Unless noted, calls follow the shape of the dose curve; as a rule, active = well fitted inhibition curve with a large enough effect; inconclusive = small, poorly fitted or top-dose-only effect, or another doubt; inactive = no such curve, though single readings can be large or run the other way.

SMILES	Shiga toxin inh	Pf growth 96h	Pf growth 48h	CHX counter
CCc1c(C(=O)NC(C)C2CCCO2)csc1C (stereo not drawn)	-29	-25%	16%	6
CC(C)(C)CC(C)(C)c1cc(Cc2cc(C(C)(C)CC(C)(C)C)cc(-n3nc4ccccc4n3)c2O)c(O)c(-n2nc3ccccc3n2)c1	.	3%	-5%	.
CN1CCN(CCCNC(=O)Nc2ccc([N+](=O)[O-])cc2)CC1	9	-17%	3%[0.00184 µM]	-3
CCc1cc2cc(C(=O)Nc3ccc(F)cc3)sc2s1	76*	0.41µM*	-2%	30*
Cc1cc(C(C)(C)C)cc(C)c1C[n+]1ccc2ccccc2c1	-6	1.3µM*	1.2µM*	-10
O=C1c2ccccc2S(=O)(=O)N1CC1CC(c2ccc(Cl)cc2)=NO1 (stereo not drawn)	66*	-13%	70%	61*
O=C(CSc1ccccc1)Nc1nnc(COc2ccc(Cl)cc2)s1	61*	52%	1%	65*
O=C(CCn1nc(-c2ccc(Cl)cc2)ccc1=O)N1CCC2(CC1)OCCO2	9	31%	6%	4
COc1ccc(CCNC(=O)c2ccc(CNS(=O)(=O)c3cccc(Cl)c3)cc2)cc1OC	-7	-19%	26%	2
CCOC(=O)Cc1nnc(Nc2ccc(C)cc2C)c2ccccc12	-13	4.7µM*	2%	-4
O=C(NC1CCN(C(=S)Nc2ccccc2)CC1)C1CCCCC1	-7	?	2%	1
NC(=O)c1nc[nH]c1C(=O)Nc1cccc(C(F)(F)F)c1	.	1%	44%	.
C[n+]1cccc2ccc3c(c21)OC(N)=C(C#N)C3c1ccccc1 (stereo not drawn)	11	7.4µM*	3.7µM*	-3
Cc1ccc(C)c(S(=O)(=O)N2CCN(CC(=O)NC(=O)NCc3ccco3)CC2)c1	-6	-20%	0%	-3
COc1ccc(-c2cc(C(=O)N3CCCC3)no2)cc1OC	86*	-4%	70%	20*
Cc1cc(O)ccc1Nc1nc(-c2cccs2)cs1	69*	4%	399%	36*
Cc1ccc2cc(CNC(C)(C)C)c(=O)[nH]c2c1	-5	.	-18%	18*
C(=C\c1ccncc1)/c1ccncc1	-1	-12%	-7%	-2
O=C(NC1CCS(=O)(=O)C1)c1ccc2c(c1)OCO2 (stereo not drawn)	.	22%	1%	.
COc1cc(/C=C/C(=O)N2CCN(c3ccccn3)CC2)cc(OC)c1OC	-8	?	?	-1
O=C(/C=C/c1cn(CC(O)CN2CCOCC2)c2ccccc12)c1cccs1 (stereo not drawn)	64	?	6.6µM*	19
CN(C(=O)c1ccoc1)c1ccc2ccccc2c1	-10	?	6%	-3
Cc1cc(=O)c(C(=O)O)nn1-c1ccccc1Cl	-4	39%	7%	-3
CCOC(=O)Cc1csc(NC(=O)c2ccc(S(=O)(=O)N3CCCCC3)cc2)n1	-12	5.9µM*	32%	-4
COc1cccc(C(=O)OCC(=O)Nc2ccc(N3CCOCC3)cc2)c1	.	28%	32%	.
SMILES	Shiga toxin inh	Pf growth 96h	Pf growth 48h	CHX counter
Cc1cc(Cl)ccc1NC(=O)C1COc2ccccc2O1 (stereo not drawn)	87*	90%	202%	37*
Cc1ccc(C(=O)NC2CC3CCCC(C2)N3C(=S)NCc2ccco2)cc1 (stereo not drawn)	-8	33%	10µM*	1
COc1ccc(Nc2nnc(-c3ccccc3)c3ccccc23)cc1C(=O)N1CCCCC1	-17	1.2µM*	9.3µM*	-2
C=C1SC(=Nc2ccccc2Cl)N(C(=O)c2sc3ccccc3c2Cl)C1(C)C	99*	?	?	50*
CN(C)c1ccc(/C=C/c2cc[n+](C)cc2)cc1	-17	?	.	-3
CCCC[C@H]1CCCO[C@@](C(=O)NCc2ccccn2)(C(F)(F)F)C1	18	.	.	26
COc1cc2c(cc1OC)CN(c1nc(CN3CCCC3)nc3sc(C)c(C)c13)CC2	-9	?	?	-1
COc1ccc(-c2nc(C)sc2CC(=O)O)cc1	1	.	?	1
CC(=O)/C(=N/Nc1ccccc1)Sc1nnc(C(O)c2ccccc2)n1-c1ccccc1 (stereo not drawn)	-15	?	-17%	-3
O=C(NNC(=S)Nc1cccc(C(F)(F)F)c1)c1ccc(Cl)cc1Cl	7	40%	26%	-2
O=c1cc2oc3cc(O)c(O)cc3c(-c3ccccc3[N+](=O)[O-])c-2cc1O	-1	96%	?	-8
C/C=C/CSc1nc2c(c(=O)[nH]c(=O)n2C)n1Cc1ccc(C)cc1	-8	?	13µM*	3
CC(C)N=c1scc(-c2cccs2)n1/N=C/c1ccc(O)c(O)c1O	60*	?	-16%	16*
Cc1ccc(/C=N/n2c(C)nc3ccccc3c2=O)o1	1	38%	0%	5
Cc1ccc(NC(=O)CCn2nc(C)cc2C)c(C)c1	-16	12µM*	0%	8
Nc1nnc(CSCc2ccc(Cl)cc2)s1	-11	-10%	3%	-3
CC(Nc1ccc2c(c1)OCCO2)C(=O)N1CCc2ccccc21 (stereo not drawn)	84*	33%	27%	21*
O=S(=O)(c1ccccc1C(F)(F)F)N1CCN(S(=O)(=O)c2ccccc2C(F)(F)F)CC1	-9	-21%	.	-3
CC(C)CCNC(=O)c1ccc(Cn2c(=S)[nH]c3ccccc3c2=O)cc1	-2	-59%	?	-2
O=C(Cc1ccc([N+](=O)[O-])cc1)c1c(O)cc(O)cc1O	19	2%	3%	16*
O=C(NC(=S)Nc1ccccc1Cl)c1ccco1	90*	-6%	2%	44*
CCCc1cc(C(=O)OCC(=O)N2CCN(c3ccc(OC)cc3)CC2)sc1C	.	-17%	?	.
C/C(=N\Nc1ccccn1)c1ccc(C#N)cc1	43*	-8%	-18%	25*
C/C(Cc1ccccc1)=N\NC(=O)c1ccc(F)cc1	44	?	15%	26*
O=C(CCC1CCN(Cc2ccc(Cl)cc2)CC1)NC1CC1	9	1µM*	-11%	-1
SMILES	Shiga toxin inh	Pf growth 96h	Pf growth 48h	CHX counter
COc1ccc(-c2cc(C(=O)NC(Cc3cc4ccccc4[nH]3)C(=O)O)c(C)o2)cc1OC (stereo not drawn)	49*	-3%	50%	33*
O=c1c2ccccc2ncn1Cc1ccccc1	-12	?	12%	1
CCN(CC)C(=O)COc1ccc(-c2nnc(N3CCCCC3)c3ccccc23)cc1	-12	2%	?	-3
OC1(c2nc3ccccc3[nH]2)CCCCC1	.	62%	?	.
NS(=O)(=O)c1ccc(N/N=C/c2cn(-c3ccccc3)nc2-c2ccccc2)c([N+](=O)[O-])c1	-11	?	4.1µM*	1
NC(=O)NCCc1ccccc1	-6	34%	31%	-2
CC(=O)c1cccc(NC(=S)NCc2ccco2)c1	10	?	18%	1
CCOC(=O)C1CCCN(C(=O)c2ccc(S(=O)(=O)Nc3ccccc3OC)cc2)C1 (stereo not drawn)	.	?	12µM*	.

Compound activity as filed in PubChem BioAssay.
